Bioassay records from PubChem BioAssay.
VDR inhibitor: inhibitors of human vitamin D receptor; 0.93% of 400,000 active; P11473; VDR-SRC2-3 peptide fluorescence polarization, 2 h; AID 504847; Potency, µM, actives largely listed as inhibitors
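Compounds are added to VDR with labelled SRC2-3 coactivator peptide and held 2 h at room temperature. Inhibition of the VDR–peptide interaction is then read as a change in fluorescence polarization.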
JMJD2A Tudor: blocks the human JMJD2A Tudor domain; O75164; AlphaScreen JMJD2A-Tudor / H3K4me3 peptide binding; Potency, µM (top dose mostly 114 µM), usual class: inhibitors; 4.4% of 390,000 active; AID 504339; note: nearly all actives have a fitted effect of over 50% in size
BAZ2B inh: inhibitors of human BAZ2B bromodomain | Q9UIF8 | AlphaScreen BAZ2B-H3K14Ac peptide displacement | Potency, µM (top dose mostly 114 µM), hits mostly inhibitors | 4.4% of 360,000 active | AID 504333; note: nearly all actives have a fitted effect of over 60% in size
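Compounds, titrated to a top concentration of 110 uM, were incubated 30 min at room temperature with preformed BAZ2B/acetyl-K14 H3 peptide complex (50 nM each). Proximity signal was measured by AlphaScreen after 20 min with beads.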
L3MBTL1 inh: L3MBTL1 (human) inhibition | Q9Y468 | AlphaScreen L3MBTL1–H3K9me1 peptide binding | Potency, µM (doses to about 57.1 µM), actives largely listed as inhibitors | 0.66% of 230,000 active; note: nearly all actives have a fitted effect of over 60% in size
Target sequence (Q9Y468 whole entry, looked up): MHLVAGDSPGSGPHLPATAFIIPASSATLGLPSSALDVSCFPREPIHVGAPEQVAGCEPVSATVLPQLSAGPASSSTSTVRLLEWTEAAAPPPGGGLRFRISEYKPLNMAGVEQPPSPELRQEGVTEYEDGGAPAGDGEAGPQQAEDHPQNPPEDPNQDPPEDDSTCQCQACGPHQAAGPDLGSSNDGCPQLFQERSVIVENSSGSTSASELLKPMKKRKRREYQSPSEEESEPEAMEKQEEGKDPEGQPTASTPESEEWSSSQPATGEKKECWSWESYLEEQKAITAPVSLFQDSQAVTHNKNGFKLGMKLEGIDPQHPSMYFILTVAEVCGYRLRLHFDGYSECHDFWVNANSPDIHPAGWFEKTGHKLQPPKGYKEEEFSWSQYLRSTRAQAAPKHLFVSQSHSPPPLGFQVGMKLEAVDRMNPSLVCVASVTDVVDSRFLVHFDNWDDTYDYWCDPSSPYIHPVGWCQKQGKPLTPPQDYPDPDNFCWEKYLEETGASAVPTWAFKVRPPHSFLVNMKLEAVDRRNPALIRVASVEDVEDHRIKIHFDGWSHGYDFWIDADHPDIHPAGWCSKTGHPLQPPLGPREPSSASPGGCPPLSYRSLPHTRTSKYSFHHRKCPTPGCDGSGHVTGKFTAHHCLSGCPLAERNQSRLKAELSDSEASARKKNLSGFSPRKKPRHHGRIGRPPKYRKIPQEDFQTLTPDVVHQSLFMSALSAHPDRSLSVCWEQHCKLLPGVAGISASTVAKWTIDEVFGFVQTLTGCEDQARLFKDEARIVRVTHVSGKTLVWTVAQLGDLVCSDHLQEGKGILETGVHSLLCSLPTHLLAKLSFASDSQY
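First, the protein-peptide complex forms for 30 min at room temperature (L3MBTL1 50 nM, biotinylated H3K9me1 peptide 75 nM). Next, compounds are pin-transferred and incubated 30 min. Finally, AlphaScreen beads are added and read after 30 min.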
PLK1 PBD inh: inhibitors of human PLK1 polo-box domain binding; P53350; Plk1 PBD binding of FITC phosphopeptide, fluorescence polarization; AID 720504; 2.8% of 360,000 active; Potency, µM, most hits filed as inhibitors; note: series mostly up to about 57 µM; nearly all actives have a fitted effect of over 65% in size
HP1b binding inh: inhibitors of HP1-beta chromodomain binding to methylated histone tails; P83916; AID 540317; Potency, µM (highest dose often 114 µM), actives largely listed as inhibitors; 0.56% of 390,000 active; AlphaScreen HP1-beta / biotin-H3K9me3 peptide binding; note: nearly all actives have a fitted effect of over 70% in size
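HP1-beta protein (50 nM final) preincubated 30 min at room temperature with biotinylated H3(1-18)K9me3 peptide (50 nM) in PBS pH 7.4, 0.01% Tween-20, then compound added for 30 min. AlphaScreen streptavidin donor/nickel chelate acceptor beads (10 ug/mL final), 30 min dark, luminescence read.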
A number is an active result; - = inactive; ? = inconclusive; . = no result shown; ! = not confirmed by another sample; [ ] = remark or other dose. Compounds with a hit are over-represented: about 6.9% of the library has one in this group of screens. Calls come from the whole dose curve; as a rule, active = well fitted curve in the direction sought with a large enough effect; inconclusive = small, poorly fitted or top-dose-only effect, or another doubt; inactive = no such curve, though single readings can be large; an effect the other way counts as inactive or inconclusive.

SMILES	VDR inhibitor	JMJD2A Tudor	BAZ2B inh	L3MBTL1 inh	PLK1 PBD inh	HP1b binding inh
C=CCn1c(SCc2ccc(C(=O)O)cc2)nc2sc(C)c(C)c2c1=O	?	-	-	-	?	-
CCOc1ccc(-c2cc(NC(=O)c3c(F)cccc3F)c(C(=O)O)s2)cc1	?	?	?	.	33.6µM	?
Cc1ccc(CSc2nc3cccnc3n2Cc2ccc(C(=O)NCCc3cccs3)cc2)cc1	-	-	-	.	.	-
CCc1c(C)sc(NC(=O)c2cc(C)no2)c1C#N	-	-	?	.	29.9µM	-
O=C1c2ccccc2S(=O)N1c1cccc(F)c1 (stereo not drawn)	.	.	.	.	24µM	.
Cc1cccc(Nc2ncc3c(n2)CC(c2ccco2)CC3=O)c1 (stereo not drawn)	-	-	-	-	-	-
CCc1ccc(NC(=O)CN(Cc2ccccc2)S(=O)(=O)c2ccc3nc(C)sc3c2)cc1	-	-	-	.	.	-
CC(C)(C)OC(=O)N1C[C@H](O)C[C@H]1C(=O)OCC(=O)c1ccc([N+](=O)[O-])cc1	?	?	-	.	21µM	-
COc1cccc(N2CCN(C(=S)Nc3ccc(C)cc3C)CC2)c1	-	-	-	-	-	-
NC(=O)c1cc(S(=O)(=O)NC2CCCCC2)co1	-	-	-	-	-	-
COc1ccc(NC(=O)CSc2nc(-c3ccco3)nc3cc(=O)[nH]n23)cc1Cl	-	45µM	79µM	.	19µM	-
O=C1CCCC(=O)C1CS(=O)(=O)c1ccccc1	40µM	-	-	.	-	-
Cc1cc2oc(C(=O)N(Cc3ccc(N(C)C)cc3)CC3CCCO3)c(C)c2cc1C (stereo not drawn)	-	13µM!	14µM	.	-	?
COC(=O)c1sccc1S(=O)(=O)N(CC(=O)NCc1ccc(C)cc1)c1ccc(C)cc1	-	-	-	.	.	-
O=C(NC(=S)Nc1ccc(N2CCOCC2)c(Cl)c1)C(c1ccccc1)c1ccccc1	-	-[11.4 µM]	-	-	26.7µM	-
Cc1ccc(CN2CCN(/N=C/c3cccn3C)CC2)c(C)c1	-	39.8µM	50.1µM	-	-	?
CN1CCC(n2[nH]c(-c3ccccc3)c(Cc3ccccc3)c2=O)CC1	-	-	.	.	?	-
S=c1[nH]nc(CSCCOc2ccccc2)o1	-	-	-	-	-	-
O=C1CCCC2[C@@H]3CCC[N@+]4([O-])CCC[C@H](CN12)C34 (stereo partly drawn)	-	.	.	.	.	.
CCOC(=O)C(C)Sc1nc(=O)n2ccccc2n1 (stereo not drawn)	-	-[11.4 µM]	-	.	24µM	?
N=C1/C(=C\c2ccc(SCc3ccccc3)o2)C(=O)N=C2SC(CC(=O)N3CCOCC3)=NN12	-	?	45µM	.	?	-
CCOc1cccc(OCCOCCN(C)Cc2ccccc2)c1	-	-	-	.	-	-
COc1ccc(C)cc1NC(=O)C1COc2ccccc2C1 (stereo not drawn)	-	8.91µM	-	.	.	-
COC(=O)c1ccccc1S(=O)(=O)Nc1cc(=O)c2ccccc2[nH]1	.	-	.	.	.	.
CCc1sc(C(=O)Nc2nc(-c3ccccn3)cs2)cc1C	-	79.4µM	.	?	?	-
SMILES	VDR inhibitor	JMJD2A Tudor	BAZ2B inh	L3MBTL1 inh	PLK1 PBD inh	HP1b binding inh
Cc1ccc(S(=O)(=O)c2nc(-c3ccco3)oc2N2CCC(C)CC2)cc1	-	?	10µM	.	-	-
Nc1nnc(CC(=O)N/N=C\c2cc([N+](=O)[O-])ccc2O)s1	-	?	28µM	?	-	-
CC1=C(c2ccc(C)c(C)c2)S(=O)(=O)N(Cc2ccc(C(=O)NCc3ccccc3F)cc2)C1=O	-	-	-	.	.	-
CCOC(=O)c1cc2c(=O)n3ccccc3nc2n(Cc2ccco2)c1=NC(=O)c1ccc(OCC)cc1	-	-	-	.	.	-
COc1ccc(NS(=O)(=O)c2c(C(=O)N3CCCCCC3)c(C)n(C)c2C)cc1OC	-	-	-	.	?	-
N#C/C(=C/c1ccncc1)c1nc2ccccc2s1	71µM	-	?	-	-	-
CCCCc1nc(SCC(=O)N2CCCC2)c2c(=O)n(C)c(=O)n(C)c2n1	-	-	-	.	-	-
O=C(CCc1ccc(S(=O)(=O)NCc2ccccc2)cc1)N1CCN(Cc2ccc3c(c2)OCO3)CC1	-	-	-	-	-	-
Cc1ccc(NS(=O)(=O)c2ccc(NC(=O)c3ccc(-c4ccccc4)cc3)cc2)c(C)c1	-	-[11.4 µM]	.	.	24µM	-
CCCCC(=O)N1C(C)CCC1C (stereo not drawn)	.	.	.	.	23.8µM	.
O=C(Nc1ccc(N2CCCCC2)cc1)c1ccc([N+](=O)[O-])o1	-	11.2µM	28.2µM	.	-	?
O=C(Nc1cccc(C(F)(F)F)c1)c1cccnc1N1CCN(c2ccccc2)CC1	-	79µM	50µM	.	-	-
Cc1ccc(C)c(-n2cc[nH]c2=S)c1	-	39.8µM	-	-	?	-
Cc1ccc(-c2c3c(=O)n(C)c(=O)n(C)c3c3c(C)nc4ccccc4n23)cc1	-	-	-	.	.	-
NC(=O)c1c(NC(=O)c2ccc([N+](=O)[O-])o2)sc2c1CCCC2	-	-	-	.	-	-
CCNc1cc2n(c(=O)n1)CCc1cc(OC)c(OC)cc1-2	-	-	-	-	-	-
